Screening results: PubChem, Johns Hopkins Ion Channel Center
An excerpt weighted towards active compounds, which were near 1.6% of everything screened.
KCNQ2 pot – KCNQ2 (rat) channel potentiation; AID 2239; 310,000 tested, 0.54% active; B-score at 10 µM; O88943; CHO-K1 KCNQ2, FluxOR thallium flux fluorescence; stronger effect = higher value;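 active = fluorescence ratio B-score at least 3 SD of library B-scores, with initial fluorescence B-score within 3 of them, cut at about 5.3 in these data; same plate scores as AID 2156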;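 also: B-score of peak minus minimum over baseline fluorescence ratio after K+ and Tl+ stimulus; positive B-score means potentiation of KCNQ2 with more thallium influx and brighter signal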
KCNQ2 block – blocks the rat KCNQ2 potassium channel | O88943 | CHO-K1 KCNQ2, FluxOR thallium flux, 20 min; stronger effect = lower value | B-score at 10 µM | 310,000 tested, 1.1% active | AID 2156;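 active = fluorescence ratio B-score at most minus 3 library SDs, with starting brightness B-score within 2 library SDs, cut at about -5.5 in these data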
Kir21 confirm – confirmation of mouse Kir2.1 potassium channel inhibitors; AID 2032; shares compounds with KCNQ2 pot; 2,300 tested, 41% active; Tl flux remaining, % of negative control (stronger effect = lower value), % at 10 µM; Kir2.1-expressing cells, FluxOR thallium flux fluorescence; stronger effect = lower value;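 active = Primary-screen hit whose thallium flux fell at least 3 control SD below untreated wells in both duplicates, with normal baseline fluorescence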;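 also: 0% = blank wells without stimulus and 100% = stimulated no-compound controls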
HEK293 Tl flux – alters thallium flux in parental HEK293 cells, Kir2.1 counter-screen. shares compounds with KCNQ2 pot. FluxOR thallium flux fluorescence; 0% = unstimulated blank wells. FluxOR signal as % of negative control (100 = no effect), % at 10 µM. 2,300 tested, 19% active;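 active = dye signal at least 3 control SD above or below untreated wells in both duplicates, raw fluorescence within 3, either direction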;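 also: percent is based on the flux ratio of peak minus minimum fluorescence over baseline F0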
CHO-K1 Tl ctr – counter-screen for KCNQ2 potentiators: effect in parental CHO-K1 cells; FluxOR thallium flux fluorescence; zero = vehicle mean+3SD, 100% = vehicle-minus-blank window; activity increase over 3SD of controls, % at 10 µM; 1,200 tested, 43% active; shares compounds with KCNQ2 pot;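 active = signal rise of at least 3 SD above the untreated control mean, in both duplicate wells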;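 also: counter screen of KCNQ2 potentiator hits so any rise reflects channel-independent effects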
KCNQ1 sel pot – tests whether KCNQ2 potentiators also act on human KCNQ1 | shares compounds with KCNQ2 pot | CHO KCNQ1 stable, FluxOR thallium flux fluorescence; beyond 3SD, as % of vehicle-control signal | activation over 3SD threshold, % at 10 µM | 1,200 tested, 28% active | AID 2283;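 active = fluorescence ratio rise of at least 3 SD of vehicle wells above their mean, in both replicate wells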;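 also: 0% = vehicle mean plus 3 SD and 100% = vehicle minus unstimulated blank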
Target sequence (P51787 whole entry, looked up): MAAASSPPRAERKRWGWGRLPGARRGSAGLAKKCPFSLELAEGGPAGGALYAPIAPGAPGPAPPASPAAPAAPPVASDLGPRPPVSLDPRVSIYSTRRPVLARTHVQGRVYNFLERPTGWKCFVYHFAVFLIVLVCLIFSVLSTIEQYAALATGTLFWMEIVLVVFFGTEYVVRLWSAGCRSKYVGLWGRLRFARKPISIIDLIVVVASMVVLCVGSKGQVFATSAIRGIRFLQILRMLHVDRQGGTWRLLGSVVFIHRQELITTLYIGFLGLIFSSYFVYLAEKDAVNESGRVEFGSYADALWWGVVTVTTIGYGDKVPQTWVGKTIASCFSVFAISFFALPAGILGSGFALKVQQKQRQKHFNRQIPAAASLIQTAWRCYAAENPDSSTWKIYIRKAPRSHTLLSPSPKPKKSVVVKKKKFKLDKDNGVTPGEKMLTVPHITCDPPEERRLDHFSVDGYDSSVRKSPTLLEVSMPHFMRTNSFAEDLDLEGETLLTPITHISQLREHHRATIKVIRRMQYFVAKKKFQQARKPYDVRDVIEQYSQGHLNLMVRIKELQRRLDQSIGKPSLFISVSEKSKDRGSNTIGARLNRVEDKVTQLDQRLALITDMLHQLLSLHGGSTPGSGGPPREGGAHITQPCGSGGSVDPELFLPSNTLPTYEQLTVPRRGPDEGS
KCNQ2 pot confirm – rat KCNQ2 channel potentiator confirmation. shares compounds with KCNQ2 pot. CHO-KCNQ2 cells, FluxOR thallium flux fluorescence. potentiation, less the hit threshold, % at 10 µM. 1,200 tested, 68% active;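 active = fluorescence ratio rising 3 SD or more over the vehicle control mean in both replicates, plus primary screen hit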;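 also: peak minus minimum thallium fluorescence divided by baseline after K/Tl stimulus; 0% = vehicle mean plus 3 SD and 100% = vehicle minus unstimulated blank difference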
Kir21 spec – mouse Kir2.1 off-target activity of KCNQ2 potentiators. 1,200 tested, 2% active. activity over 3SD threshold, % at 10 µM. HEK293 Kir2.1, FluxOR thallium flux fluorescence. shares compounds with KCNQ2 pot. AID 2345;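 active = fluorescence ratio rise of at least 3 SD above the vehicle-control mean, seen in both replicates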;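 also: 0% = vehicle mean plus 3 SD and 100% = vehicle minus no-stimulus blank window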
KCNQ2 W236L pot – KCNQ2 potentiators acting on retigabine-insensitive rat KCNQ2 W236L mutant. 940 tested, 10% active. AID 2558. current increase over 3SD of negative controls (%), stronger effect = higher value, % at 25 µM. shares compounds with KCNQ2 pot. CHO KCNQ2-W236L, automated patch clamp current;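 active = current increase at least 3 SD of the untreated controls above them in both duplicate recordings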
* = called active by the depositor; i = inactive; · = no result given.

SMILES	KCNQ2 pot	KCNQ2 block	Kir21 confirm	HEK293 Tl flux	others
Cc1ccc(C(O)(CNCc2ccccc2)c2ccccc2)cc1 (stereo not given)	·	i	46%*	i
Cc1cccc(N2CCN(CC(=O)NCc3ccc(Cl)cc3)CC2)c1C	·	i	·	·
O=C(Nc1cccc(Cl)c1N1CCCC1)c1ccc([N+](=O)[O-])o1	0.07	i	·	·
CCCCCCC(C)n1[nH]c(=O)cc1N (stereo not given)	0.37	i	·	·
O=C(CS(=O)(=O)c1ccccc1Cl)N1CCOCC1	·	i	·	·
CCc1cc(=O)oc2cc(OCC(=O)N3CCC[C@H]3C(=O)O)ccc12	0.68	i	·	·
Cc1ncc(N=Nc2ccc(F)cc2)c(-c2ccc(Cl)cc2)n1	0.06	i	·	·
CCCCN(Cc1ccco1)S(=O)(=O)c1csc(C(N)=O)c1	·	i	48%*	i
CC1CCCCN1C(=O)CSc1nc(C2CC2)nc2ccccc12 (stereo not given)	·	i	·	·
CC1Cc2ccccc2N1C(=O)c1cc2cccnc2n(C)c1=O (stereo not given)	·	i	·	·
COCC(=O)N1CCC(Oc2ccc(C(=O)NCCCC3CCCC3)cc2)CC1	·	i	·	·
Oc1c(Cl)cc(Cl)cc1/C=N/c1nc(-c2ccc(Cl)cc2)cs1	2.2	i	·	·
CN(c1ccccc1)S(=O)(=O)c1cccc(NC(=O)CSc2nncn2C)c1	0.07	i	·	·
O=C(NCCn1cc(SCc2ccc(F)cc2)c2ccccc21)c1c(F)cccc1F	0.27	i	·	·
O=C(COC(=O)C1CCC(=O)N1)Nc1ccc(Oc2ccccc2)cc1 (stereo not given)	7.6*	i	i	i	CHO-K1 Tl ctr=2.8*;KCNQ1 sel pot=-28;KCNQ2 pot confirm=-13;Kir21 spec=-31
COc1cccc(CNC(=O)C2CCN(S(=O)(=O)c3ccc(Br)s3)CC2)c1	7.3*	i	i	i	CHO-K1 Tl ctr=-5;KCNQ1 sel pot=-23;KCNQ2 pot confirm=9.6*;Kir21 spec=-48;KCNQ2 W236L pot=i
Oc1c(Br)cc(Cl)cc1C=Nc1ccc(N2CCOCC2)cc1	11*	i	i	i	CHO-K1 Tl ctr=-1;KCNQ1 sel pot=0.5*;KCNQ2 pot confirm=7.7*;Kir21 spec=-27;KCNQ2 W236L pot=i
Cc1ccc(/C=C2/Sc3ccc(C(=O)NCCN4CCOCC4)cc3NC2=O)cc1	·	i	·	·
Cc1cc(Cl)ccc1OC(C)C(=O)Nc1ccc(C(=O)Nc2ccccc2C(=O)O)cc1 (stereo not given)	·	i	·	·
CCOc1ccc(-c2nc(C#N)c(N3CCOCC3)o2)cc1	1.4	i	·	·
CC1=NN(C(=O)c2c(Br)cnn2C)C(O)(C(F)(F)F)C1 (stereo not given)	14*	i	i	i	CHO-K1 Tl ctr=-17;KCNQ1 sel pot=-6;KCNQ2 pot confirm=-13;Kir21 spec=-32
O=C(CSc1nnc(COc2ccc(F)cc2)o1)N1CCCCC1	0.66	i	·	·
Cc1ccc(-n2ncc(C(=O)Nc3cc(Cl)cc(Cl)c3)c2C2CCNCC2)cc1C	·	i	i	i
O=C(c1ccc2ccccc2c1)N1CCN(c2ccc([N+](=O)[O-])c(N3CCOCC3)c2)CC1	·	i	·	·
CCOC(=O)c1cnc2c(C)cccc2c1NCCc1ccc(OC)c(OC)c1	·	i	i	i
SMILES	KCNQ2 pot	KCNQ2 block	Kir21 confirm	HEK293 Tl flux	others
CC(C)CCn1c2ccccc2c2cc(CC(N)=O)ccc21	0.94	i	i	i
CCCc1nnc(NC(=O)CCC(=O)NC2CCCCCC2)s1	0.69	i	·	·
OC(CNCc1ccccc1)(c1ccccc1)c1ccccc1	·	i	·	·
COc1cc(CNCc2ccccc2)cc(Cl)c1OC	0.24	i	·	·
Cc1ccc(C(=O)NNc2ncnc3c2cnn3C)cc1	·	i	·	·
O=C(NCCCc1ccncc1)C1CCC(=O)N(CCc2cccc(F)c2)C1 (stereo not given)	0.88	i	·	·
CC(/C=C1\SC(=S)N(NC(=O)c2ccccc2C)C1=O)=C\c1ccccc1	·	i	·	·
